This is a sample that favours compounds with a hit; in the whole collection about 6.6% have one here.
KB-3-1 tox = KB-3-1 parental cell cytotoxicity; KB-3-1 viability, CellTiter-Glo ATP luminescence, 72 h; Potency, µM (titrated, usually from 46.1 µM), most hits filed as cytotoxic; 1.4% of 400,000 active; also: % is scaled to controls: 0 for no effect and ±100 for the full control effect; nearly all actives have a fitted effect of over 60% in size
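Using CellTiter-Glo luminescence, growth of non-resistant KB-3-1 adenocarcinoma cells is assessed 72 h after pin-tool compound addition at 37 °C. Normalized responses across the concentration series yield fitted curves.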
HT1080 IDH1KD tx = HT-1080 IDH1 knockdown cell toxicity (counter line) | HT-1080 IDH1 knockdown viability, ATP luminescence, 48 h | Potency, µM (doses to about 46.1 µM), for inactives: at the highest dose activity, negative = toxicity, actives largely listed as cytotoxic | 2% of 360,000 active;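 also: 0% = DMSO wells and -100% = cell-free medium wells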
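In this qHTS, HT-1080 cells depleted of IDH1 are exposed for 48 h at 37 °C to compound titrations. Toxicity is scored from CellTiter-Glo luminescence, with DMSO as full viability and medium alone as none.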
TGFb SMAD3 inh = blocks TGF-b signaling | HepG2 CAGA-GFP TGF-b/SMAD3 reporter, GFP fluorescence, 18 h; TGF-beta stimulated, 500 pg/mL final | Potency, µM (highest dose often 46.1 µM), for inactives: top-dose activity, negative = inhibition, most hits filed as inhibitors | 1.2% of 410,000 active; also: % is scaled to controls: 0 for no effect and ±100 for the full control effect; nearly all actives have a fitted effect of over 65% in size
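Using HEPG2 CAGA-GFP reporter cells at 1000 cells/well, we pinned test compounds, stimulated with recombinant TGF-beta (500 pg/mL final) and measured total well GFP after 18 h.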
KB-V1 MDR tox = kills drug-selected multidrug resistant KB-V1 cells | KB-V1 MDR cells viability, CellTiter-Glo, 72 h | Potency, µM (series often up to 46.1 µM), usual class: cytotoxic | 3.4% of 400,000 active | AID 1347076; also: % is scaled to controls: 0 for no effect and ±100 for the full control effect; nearly all actives have a fitted effect of over 60% in size
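Potencies derive from concentration-effect curves fitted to normalized luminescence (CellTiter-Glo) of KB-V1 cells treated for 72 h at 37 degrees C in phenol-red-free DMEM containing 10% FBS.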
HT1080-NT tox = kills 2HG-producing HT-1080-NT fibrosarcoma cells; HT-1080-NT fibrosarcoma viability, CellTiter-Glo ATP luminescence, 48 h; Potency, µM (top dose mostly 46.1 µM), for the others: at the highest dose activity, negative = less viability, usual class: cytotoxic; 1.6% of 360,000 active;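 also: NT is the 2HG producing partner of a matched IDH1 knockdown line; 0% = DMSO-treated cells and -100% = media-only wells without cells; nearly all actives have a fitted effect of over 55% in size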
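Luminescent CellTiter-Glo readout after 48 hours of compound exposure at 37 degrees C defined viability of HT-1080-NT cells. Activity was normalized to DMSO wells and cell-free media wells; concentration-response curves were fitted and assigned curve classes.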
HepG2 viability = HepG2 cytotoxicity, counter-screen for TGF-b inhibitors; HepG2 CAGA-GFP viability, ATP luminescence, 18 h; Potency, µM (titrated, usually from 46.1 µM), for the others: at the highest dose activity change, negative = cytotoxicity, actives largely listed as cytotoxic; 0.76% of 410,000 active; AID 588856
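HepG2 CAGA-GFP cells (1000/well, DMEM with 1% FBS) received compound, then TGF-beta at 500 pg/mL final, and were incubated 18 hours at 37 degrees C. Viability was read by CellTiter-Glo luminescence. Media-only wells were set as complete cell-killing and DMSO as no toxicity.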
* marks the source's active call; other numbers are inactive results; i = inactive; ? = inconclusive; · = not tested or not shown; [ ] = dose if it differs, or a comment. Calls follow the shape of the dose curve; as a rule, active = well fitted curve in the direction sought with a large enough effect; inconclusive = small, poorly fitted or top-dose-only effect, or another doubt; inactive = no such curve, though single readings can be large; an effect the other way counts as inactive or inconclusive. Potency is read from the fitted curve at half-maximal effect.

SMILES	KB-3-1 tox	HT1080 IDH1KD tx	TGFb SMAD3 inh	KB-V1 MDR tox	HT1080-NT tox	HepG2 viability
COc1cccc(CNC(=O)CCc2c(C)c3ccc(O)c(C)c3oc2=O)c1	·	·	?	·	·	-24%
CC(C)N1CCN(C(=O)c2ccc([N+](=O)[O-])cc2)CC1	i	7%	-19%	i	9%	11µM*
O=C(Nc1cccc(C(=O)OCc2cc(=O)n3c4c(sc3n2)CCCC4)c1)c1cccc(F)c1	·	·	?	·	·	-58%
Cc1cccc(-n2ncc(C(=O)NCc3ccc4c(c3)OCO4)c2C2CCN(C(=O)OC(C)(C)C)CC2)c1	i	·	-25%	i	·	-7%
Cc1cc(C)cc(C(=O)N(Cc2nc(-c3ccc(Cl)cc3)no2)C(C)C)c1	i	·	-25%	i	·	-14%
NC(=O)c1c(NC(=O)c2noc3c2CCCC3)sc2c1CCCC2	·	·	-1%	·	·	4%
Cc1csc(NCC(=O)c2c(C)[nH]c3ccccc23)n1	i	·	-1%	i	·	-33%
COc1ccc(C(=O)C(/C=N/O)=N/Nc2ccc(F)cc2)cc1	i	-16%	20%	i	-11%	7%
O=C(Cc1cccc2ccccc12)N/N=C/c1ccc2cccc(O)c2n1	i	23µM*	?	?	?	-37%
O=C(CC1N=C2c3ccccc3N=C(SCc3cccc(F)c3)N2C1=O)NCc1cccs1 (configuration not stated)	i	·	16%	i	·	-9%
CCOc1ccccc1NC(=O)Nc1cnccn1	i	21%	8%	6.5µM*	24%	6%
COc1ccc(CCN2CC(C(=O)OCc3ccccc3Cl)CC2=O)cc1OC (configuration not stated)	i	12%	0%	i	6%	9%
CCC(C)(C)n1nnnc1CN(Cc1cccs1)Cc1cc2cc(OC)ccc2[nH]c1=O	i	0%	1%	i	0%	-22%
CCN1/C(=C/c2sc(-c3ccccc3C)c[n+]2C)Sc2ccccc21	0.41µM*	2.1µM*	2.5µM*	?	2.1µM*	-31%
Cc1ccc2occ(CC(=O)Nc3ccc(Cl)c(C(F)(F)F)c3)c2c1	?	·	?	?	·	13µM*
O=C(NCc1ccccc1)Nc1cccn(Cc2ccc(F)cc2)c1=O	i	-18%	2%	12µM*	-4%	-21%
O=C(NCC1CCCO1)c1cc2n(n1)C(C(F)(F)F)CC(c1ccc(F)cc1)N2 (configuration not stated)	i	8%	-6%	21µM*	2%	-4%
Cn1c(-c2ccccc2)c(C#Cc2ccc(N)cc2)c2ccccc21	i	-7%	3.5µM*	i	-16%	-14%
O=C(Cc1ncc(C(F)(F)F)cc1Cl)N1CCN(c2ccc(F)cc2)CC1	i	-7%	-8%	i	-3%	-39%
COc1cccc(-c2nc(CS(=O)(=O)CC(=O)Nc3c(C)cccc3C)c(C)o2)c1	i	-9%	-23%	i	-14%	-14%
COc1ccccc1C=CC(=O)C=Cc1ccccc1OC	?	13µM*	10µM*	?	?	-94%
CN(C(=O)CSc1nc(N)cc(=O)[nH]1)C1CCCCC1	i	-3%	-6%	?	4%	1%
CCOC(=O)c1c(NC(=O)c2cccs2)sc(CC)c1-c1cccs1	i	?	-27%	18µM*	-8%	-26%
COc1ccc(NC(=O)C(C)Sc2cc(-c3ccccc3)nc(C)n2)cc1Cl (configuration not stated)	·	·	0%	·	·	0%
CCOc1ccc(C(=O)Nc2ccc3oc(-c4cccc5ccccc45)nc3c2)cc1	·	·	-38%	·	·	-26%
SMILES	KB-3-1 tox	HT1080 IDH1KD tx	TGFb SMAD3 inh	KB-V1 MDR tox	HT1080-NT tox	HepG2 viability
O=C(NC1CCCCC1)c1noc2c1CCCCC2	i	?	5%	?	13%	-20%
CN(C)c1ccc(/C=C(/C(=O)c2ccc(Cl)cc2Cl)n2cncn2)cc1	23µM*	?	-11%	5.2µM*	?	-6%
CC(=O)Nc1cc(N=Cc2ccc(O)cc2O)c(Cl)cc1Cl	i	18µM*	?	i	?	-59%
COc1cccc(C2=NN(C(C)=O)C(c3cn(-c4ccccc4)nc3-c3cccs3)C2)c1 (configuration not stated)	i	·	12%	i	·	-2%
CCCCc1cc(=O)oc2cc(C)c3c(C(C)(C)C)coc3c12	i	·	16%	i	·	-15%
CC(=O)Nc1ccccc1NC(=O)c1cc(C)ccc1C	i	5%	-13%	i	7%	5%
Cc1ccc(NC(=O)C2CCN(S(=O)(=O)c3ccc4c(c3)NC(=O)C(C)S4)CC2)cc1Cl (configuration not stated)	?	?	2.2µM*	?	?	-11%
O=C1c2cccc3cccc(c23)C(=O)N1CCO	i	4%	2%	i	0%	-1%
COc1ccc(NC(=O)/C(Cl)=C(/Cl)S(=O)(=O)Cc2ccc(C)cc2)cn1	6.5µM*	8.2µM*	?	?	23µM*	5.6µM*
O=C([C@@H]1CC=C[C@@H]2CCN(C3CCCCC3)C(=O)[C@@H]21)N1CCOCC1	i	·	-4%	i	·	8%
CCOC(=O)N1CCN(Cc2nc3cc(NC(=O)C(C)C)ccc3n2C(C)C)CC1	0.65µM*	·	-8%	i	·	2%
CCC(OC(=O)c1cc2sccc2n1C)C(=O)NCC1CCCO1 (configuration not stated)	i	-3%	-12%	23µM*	0%	-3%
CN(C)c1oc(-c2ccc(OCc3ccccc3)cc2)nc1C#N	i	-5%	10%	21µM*	10%	0%
CCN(CC(=O)Nc1ccc(OC)c(OC)c1)S(=O)(=O)c1ccc(C)cc1	i	-3%[9.24 µM]	12%	13µM*	-3%	2%
CC(C)(C)c1ccc2c(c1)OC(C(=O)N/N=C\c1ccncc1)CO2 (configuration not stated)	?	-25%	-12%	?	-7%	20µM*
CC[n+]1c(/C=C(\C)SC)sc2ccccc21	i	-8%	-25%	i	-2%	-13%
COc1cccc(-c2cc3nc(-c4ccccc4)cc(N4CCCC(O)C4)n3n2)c1 (configuration not stated)	i	?	13µM*	i	?	-32%
CCOC(=O)N1CCN(C(=O)/C(=C/c2ccc(Br)cc2)NC(=O)c2ccc(OC)cc2)CC1	i	-1%	-10%	18µM*	5%	2%
Cc1ccc(Cl)cc1NC(=O)c1oc2c(c1C)-c1[nH]ncc1CC2	·	·	-18%	·	·	-39%
Cc1ccc(CSCCNC(=O)CSCc2ccc([N+](=O)[O-])cc2)cc1	i	3%	?	i	-17%	-90%
Cc1cc(Nc2cccc(Br)c2)n2c(nc3ccccc32)c1C#N	8.2µM*	·	?	?	·	-26%
